Our source for the cytotoxicity call values is the antibiotic and cytotoxicity screens of Wong et al. (2023).

Out of some 39,000 compounds screened, about 1,500 (3.8%) were called active. For the sample, actives were picked, then their nearest neighbours and some compounds at random.

The subject of this assay is HSkMC (human skeletal muscle cells). The assay is described as follows: cytotoxicity call (relative viability < 0.9). As to conditions: 10 µM.
As to `COC(=O)C(Cc1ccccc1)NC(=O)C(N)CC(=O)O` (centres undefined), the cytotoxicity call was “inactive”.
With `Cc1ccc(S(=O)(=O)Nc2ccc3c(c2)C(=O)N([C@H](C)CO)C[C@H](C)[C@@H](CN(C)C(=O)NC(C)C)O3)cc1`, the cytotoxicity call is “inactive”.
With `COc1ccc(S(=O)(=O)Nc2ccc3c(c2)CC(=O)N([C@@H](C)CO)C[C@H](C)[C@H](CN(C)Cc2ccc(Cl)c(Cl)c2)O3)cc1`, the cytotoxicity call is “active”.
To `C[C@H](CO)N1C[C@H](C)[C@@H](CN(C)CC2CC2)Oc2ccc(NS(=O)(=O)c3ccccc3)cc2C1=O` belongs “inactive”.
Turning to `CCOc1ccc(C(=O)Nc2ccc(N3CCN(C(=O)c4cccs4)CC3)c(Cl)c2)cc1Br`, the cytotoxicity call was “inactive”.
In the case of `COCCN1CCC(N(Cc2ccc(-c3ccc(C(F)(F)F)cc3)cc2)C(=O)Cn2c(SCc3cccc(F)c3F)cc(=O)c3ccccc32)CC1`, the cytotoxicity call is “active”.
As to `C[C@H]1CCCCO[C@@H](CN(C)C(=O)C2CCCCC2)[C@@H](C)CN([C@@H](C)CO)C(=O)c2cc(NC(=O)c3ccccc3)ccc2O1`, the cytotoxicity call is “inactive”.
To `C[C@@H]1CCCCO[C@@H](CN(C)Cc2ccc(C(F)(F)F)cc2)[C@H](C)CN([C@H](C)CO)C(=O)c2cc(NC(=O)Nc3ccc(C(F)(F)F)cc3)ccc2O1` belongs “inactive”; to `COc1ccc(S(=O)(=O)N[C@H]2C=C[C@H](CC(=O)N3CCC(Cc4ccccc4)CC3)O[C@H]2CO)cc1`, “inactive”.
To `COc1ccc(C#Cc2ccc([C@H]3[C@@H](CO)N4CCCCN(S(=O)(=O)c5cn(C)cn5)C[C@@H]34)cc2)cc1` belongs “inactive”; to `C[C@@H]1CN([C@H](C)CO)S(=O)(=O)c2ccc(-c3cncnc3)cc2O[C@H]1CN(C)C(=O)Cc1ccncc1`, “inactive”; to `C[C@@H]1CN([C@@H](C)CO)C(=O)Cc2cc(NC(=O)CCCCCC(=O)Nc3ccccc3N)ccc2O[C@@H]1CN(C)Cc1ccc(-c2ccccc2)cc1`, “inactive”.
Turning to `Cc1cc(C)c(-c2ccc(NC(=O)[C@H](Cc3ccc(C(=O)NCCS(=O)(=O)O)cc3)c3ccc(-c4ccc(C(C)(C)C)cc4)cc3)cc2)c(C)c1`, the cytotoxicity call is “active”.
As to `C[C@H]1CN([C@@H](C)CO)C(=O)Cc2cc(NC(=O)Nc3ccc4c(c3)OCO4)ccc2O[C@@H]1CN(C)Cc1ccc(C(F)(F)F)cc1`, the cytotoxicity call was “inactive”.
With `COc1ccc(CN(C)C[C@H]2Oc3ccc(NC(=O)Nc4ccc(C(F)(F)F)cc4)cc3CC(=O)N([C@@H](C)CO)C[C@H]2C)cc1`, the cytotoxicity call was “active”.
Turning to `C[C@@H]1CN([C@@H](C)CO)C(=O)c2cc(-c3cccnc3)cnc2O[C@@H]1CN(C)Cc1ccc(-c2ccccc2)cc1`, the cytotoxicity call was “inactive”.
In the case of `Cc1ccc(S(=O)(=O)Nc2cccc3c2O[C@@H](CN(C)S(C)(=O)=O)[C@@H](C)CN([C@H](C)CO)C3=O)cc1` it was “inactive”; in that of `C[C@@H]1CN([C@H](C)CO)C(=O)c2cc(NS(=O)(=O)c3ccccc3)ccc2O[C@@H]1CN(C)S(=O)(=O)c1cccs1`, “inactive”.
